UCHL1 block: blocks human UCHL1 ubiquitin-rhodamine cleavage. purified UCHL1, Ub-rhodamine cleavage fluorescence. inhibition, % at 20 µM. actives 0.2% (n = 47,000). AID 1645859
USP8 block: inhibitors of human USP8 deubiquitinase. purified USP8, Ub-rhodamine cleavage fluorescence, 30 min. inhibition, % at 20 µM. actives 4.2% (n = 47,000)
USP10 block: inhibitors of human USP10 deubiquitinase. Q14694. purified USP10, Ub-rhodamine fluorescence, 60 min. inhibition, % at 20 µM. actives 1.1% (n = 47,000). AID 1645856
USP7 inh: inhibitors of human USP7 deubiquitinase; Q93009; purified USP7, Ub-rhodamine cleavage fluorescence; inhibition, % at 20 µM; actives 0.3% (n = 47,000); AID 1645854
Of the large screens only hits and unclear results are named; the others gave an inactive call. The list is not random: actives were taken first. Their share in the collection is about 4.6%. No stated cut-off is given here; in the data, active means inhibition above about 30%; inactive means the rest.

COc1cc2c(cc1OC)[C@H](C)N(CC1C(=O)O[C@@]34[C@H]1CC[C@@H](C)[C@@H]3CC[C@@]1(C)O[C@@H]41)CC2 (some centres not stated)	USP8 block 50
CN1CC(=O)N(C2CCCNC2)Cc2c(NC3Cc4ccccc4C3)ncnc21 (configuration not stated)	USP8 block 68
CC(C)OC(=O)c1cc2c(ccn2-c2ccc(F)cc2)n1CC(=O)NC1CCCCC1	none
CSc1ccc(C(=O)Nc2nc(-c3ccncc3)cs2)cc1	USP8 block 44
CCOC(=O)C(Cc1ccccc1)NC(=O)c1oc(=O)c2ccccc2c1-c1ccccc1 (configuration not stated)	none
CCn1c(CN2CCc3ccccc3C2)nc2cc(S(=O)(=O)N(C)C)ccc21	USP8 block 79
COc1ccc(CN2CCN(C(=O)NC3CCCC3)CC2)cn1	none
CC1Cc2ccccc2N1CC(=O)NCc1ccccc1Cl (configuration not stated)	none
Cc1ncc(-c2cncc(CC3CCCN(C(=O)c4ccc5nc[nH]c5c4)C3)n2)n1C (configuration not stated)	none
O=C1NC2(CCN(C(=O)c3cccc(F)c3)CC2)N=C1c1ccc(Cl)cc1	none
O=C(Cc1ccc(Cl)cc1)Nc1cc(-c2ccccn2)no1	none
Cc1ccc(S(=O)(=O)N2CCC(C(=O)Nc3nc4c(F)cccc4s3)CC2)cc1	none
COc1ccc(-c2cc(C(=O)Nc3ccc4c(c3)OCO4)c3ccccc3n2)cc1	none
Cc1cccc(C(=O)Nc2nnc(Cc3cn(C)c4ccccc34)s2)c1	USP8 block 34
Cc1nc2ccc(C(=O)Nc3cc(Cl)cc4cccnc34)cc2nc1C	USP8 block 86.7
Cc1ccc(Nc2nc3c(S(=O)(=O)c4ccc(C)c(C)c4)nnn3c3ccccc23)cc1C	USP8 block 53
Cc1ccc2[nH]c(=O)c(-c3noc(CCC(=O)NC4CCCC4)n3)cc2c1	none
CCOc1ccccc1NC(=O)Nc1ccccc1OCc1cc(=O)n2cccc(C)c2n1	none
c1ccc(-c2nc(N3CCc4ccccc4C3)c3ccccc3n2)cc1	none
O=C(NCc1cccc(F)c1)c1ccc2c(c1)NC(=O)C1CCCN21 (configuration not stated)	USP8 block 67
CC(C)(C)c1ccc(Cn2nnc3c(=O)[nH]c(C4CCN(S(=O)(=O)c5ccc(S(=O)(=O)NC6CC6)cc5)CC4)nc32)cc1	USP8 block 32.6
O=C(CSc1nccn1-c1cccc(C(=O)Nc2ccccc2)c1)Nc1ccccc1F	USP8 block 51.3
COc1ccc(C2C3=C(CC(C)(C)CC3=O)Nc3ccccc3N2C(=O)c2ccccc2)cc1 (configuration not stated)	none
CCCCCCCC/C=C\CCCCCCCc1cc(O)cc(O)c1C(=O)O	none
O=C(CN1CCC(c2nc(-c3cccc(F)c3)no2)CC1)Nc1ccccc1	none
CCOC(=O)c1sc(NC(=O)c2cc(-c3ccc(OC)cc3)nc3ccccc23)nc1C	none
COc1ccc(CC(=O)Nc2ccccc2C(=O)Nc2ccc(OC)cc2)cc1	none
COc1ccc(C(=O)Nc2ccccc2C(=O)NC(Cc2ccc(O)cc2)C(=O)NNC(=O)Cc2ccc(OC)c(OC)c2)cc1 (configuration not stated)	USP10 block 67
COc1ccc(CNC(=O)CCCc2nnc3c(=O)n(-c4cc(C)cc(C)c4)ccn23)cc1	USP8 block 78, USP10 block 35
CC(C)OCCCn1c(=O)c2ccccc2n2c(CCC(=O)NCc3ccccn3)nnc12	none
O=S1(=O)NC(=NCCc2ccc(Cl)cc2Cl)c2ccccc21	none
Cc1ccc(S(=O)(=O)N2CCN(C(=O)CN3c4ccccc4CC3C)CC2)c(C)c1 (configuration not stated)	USP8 block 37
CCc1noc(-c2ccn3c(CC(=O)Nc4ccccc4C)nnc3c2)n1	USP8 block 76
CCCn1c(-c2ccc(F)cc2)cn2c(-c3ccccc3)c(-c3ccccc3)nc12	USP8 block 68.3
COc1cc(OC)cc(N(C(=O)c2cnccn2)C(C(=O)NC2CCCCC2)c2ccc(O)cc2)c1 (configuration not stated)	none
O=C(Nc1c(C(=O)Nc2ccc3c(c2)OCO3)oc2ccccc12)c1cc2ccccc2o1	USP8 block 79
CNC(=O)c1cc(-c2ccc3c(c2)OCO3)nc2ccccc12	none
CC(OC(=O)c1ccc(N2CCCC2=O)cc1)C(=O)Nc1ccc2c(c1)OCCO2 (configuration not stated)	none

Screening data: PubChem BioAssay, Buhrlage Lab, Dana-Farber Cancer Institute and Novartis Institutes for BioMedical Research (Cambridge, Mass)
